Screens from PubChem.
HT1080 IDH1KD tx = qHTS for induction of synthetic lethality in tumor cells producing 2HG: qHTS for the HT-1080-IDH1KD cell line. HT-1080 IDH1 knockdown viability, ATP luminescence, 48 h. Potency, µM (highest dose often 46.1 µM), for the others: at the top dose activity, negative = toxicity, hits mostly cytotoxic. actives 2% (n = 360,000). AID 686971, 2013;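 further: potency means the concentration at half of the fitted maximal effect; 0% = DMSO wells and -100% = cell-free medium wells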
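Using the IDH1-knockdown HT-1080 line run in the same batch and compound series as the NT line, viability after 48 h at 37 °C was determined by CellTiter-Glo luminescence and expressed as % activity.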
uPA generation = qHTS for Inhibitors of Cell Surface uPA Generation; actives 0.31% (n = 330,000); Potency, µM (titrated, usually from 38.3 µM), inactives show top-dose activity change, negative = inhibition, actives largely listed as inhibitors; cell surface uPA generation assay, qHTS; AID 540303, 2011; active means well fitted inhibition curve with a large enough effect; inconclusive means small, poorly fitted or top-dose-only effect; inactive means no such curve, though single readings can be large or run the other way; tested in mouse RAW 264.7 cells; further: potency means the concentration at half of the fitted maximal effect; nearly all actives have a fitted effect of over 55% in size
TDP1 cell noCPT = qHTS for Inhibitors of human tyrosyl-DNA phosphodiesterase 1 (TDP1): qHTS in cells in absence of CPT | Potency, µM (doses to about 46.2 µM), without a hit: top-dose activity change, negative = growth inhibition, hits mostly inhibitors | DT40 Tdp1-/- hTDP1 cells, no CPT, ATP luminescence, 48 h | actives 15% (n = 420,000); further: potency means the concentration at half of the fitted maximal effect; nearly all actives have a fitted effect of over 55% in size
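A cellular qHTS used chicken DT40 cells lacking endogenous Tdp1 but carrying stably transfected human TDP1. Compounds were applied without camptothecin, and cell growth kinetics were judged by ATP-dependent luminescence after ≥48 hr.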
IL1B secr inh = qHTS for Inhibitors of Inflammasome Signaling: IL-1-beta AlphaLISA Primary Screen; activity change, % at 57.5 µM; actives 4.7% (n = 360,000); THP-1 LPS/ATP IL-1B secretion, AlphaLISA, 16 h; hits give low values; in the data active means activity change below about -50%; inconclusive means mostly about -30% to -49%
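Secreted IL-1B measured by AlphaLISA bead assay after 16 h compound exposure of THP-1 cells; compounds (final up to 57.5 uM) added 1 h before LPS (250 ng/mL) and ATP (1.25 mM) stimulation; lower signal means less secretion.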
HT1080-NT tox = qHTS for induction of synthetic lethality in tumor cells producing 2HG: qHTS for the HT-1080-NT fibrosarcoma cell line; HT-1080-NT fibrosarcoma viability, CellTiter-Glo ATP luminescence, 48 h; Potency, µM (titrated, usually from 46.1 µM), without a hit: top-dose activity, negative = less viability, usual class: cytotoxic; actives 1.6% (n = 360,000);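 further: NT is the 2HG producing partner of a matched IDH1 knockdown line; potency means the concentration at half of the fitted maximal effect; 0% = DMSO-treated cells and -100% = media-only wells without cells; nearly all actives have a fitted effect of over 55% in size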
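Luminescent CellTiter-Glo readout after 48 hours of compound exposure at 37 degrees C defined viability of HT-1080-NT cells. Activity was normalized to DMSO wells and cell-free media wells; concentration-response curves were fitted and assigned curve classes.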
TDP1 cell CPT = qHTS for Inhibitors of human tyrosyl-DNA phosphodiesterase 1 (TDP1): qHTS in cells in presence of CPT. chicken DT40 Tdp1-/-;hTDP1 cells + 20 nM CPT, ATP luminescence, 48 h. Potency, µM (highest dose often 46.2 µM), inactives show at the highest dose activity change, negative = growth inhibition, usual class: inhibitors. actives 12% (n = 420,000). AID 686979, 2013; further: potency means the concentration at half of the fitted maximal effect; nearly all actives have a fitted effect of over 55% in size
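Chicken DT40 Tdp1-/- cells complemented with human TDP1, 400 cells/well, exposed to compounds plus 20 nM camptothecin for at least 48 h at 37 C; viability read as ATP content by CellTiter-Glo luminescence.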
The depositor's hits bear a star; [ ] = another dose, or the depositor's remark. The list is not random: actives were taken first. Their share in the collection is about 19%. Unless noted, the call rests on the fitted dose curve; in most records, active means well fitted curve in the direction sought with a large enough effect; inconclusive means small, poorly fitted or top-dose-only effect, or another doubt; inactive means no such curve, though single readings can be large; an effect the other way counts as inactive or inconclusive. Unless noted, on the % scale 0 is the no-effect control and ±100 the full control effect.

Cc1nn(-c2ccccc2)cc1/C=N/NC(N)=S was read as HT1080 IDH1KD tx 14.2%, uPA generation -3.2%, TDP1 cell noCPT inconclusive, IL1B secr inh 0.3, HT1080-NT tox 2.4% and TDP1 cell CPT 18.4µM*.
For CC(Oc1ccccc1Cl)C(=O)Nc1ccc(S(=O)(=O)N2CCN(C)CC2)cc1 (stereo not drawn) the results were HT1080 IDH1KD tx inconclusive, uPA generation 7.5%, TDP1 cell noCPT inconclusive, IL1B secr inh -55.2*, HT1080-NT tox inconclusive and TDP1 cell CPT inconclusive.
`O=C(NCCN1CCOCC1)c1ccc(Cl)c(S(=O)(=O)N2CCCCC2)c1` gave HT1080 IDH1KD tx -0.4%, uPA generation -7.7%, TDP1 cell noCPT -1.0%, IL1B secr inh 0.0, HT1080-NT tox -2.7% and TDP1 cell CPT -22.8%.
For Cc1ccc2nc(-c3ccccn3)[nH]c2c1 the results were HT1080 IDH1KD tx 18.4µM*, uPA generation -15.1%, TDP1 cell noCPT inconclusive, IL1B secr inh -4.4, HT1080-NT tox inconclusive and TDP1 cell CPT inconclusive.
For Cc1ccc(OCC(=O)Nc2ccc3nc(SCCOc4ccccc4)sc3c2)cc1 the results were TDP1 cell noCPT 10.3µM* and TDP1 cell CPT inconclusive.
For CCOC(=O)N1CCN(S(=O)(=O)c2ccc(C(=O)Nc3sc4c(c3C(N)=O)CCN(CC)C4)cc2)CC1 the results were HT1080 IDH1KD tx inconclusive, uPA generation 1.7%, TDP1 cell noCPT 20.6µM*, IL1B secr inh -68.4*, HT1080-NT tox inconclusive and TDP1 cell CPT inconclusive.
For CCC(=O)N1CCCC1(C)C(=O)Nc1ccc(C)c(C)c1 (stereo not drawn) the results were HT1080 IDH1KD tx inconclusive, TDP1 cell noCPT -0.5%, IL1B secr inh 188.8, HT1080-NT tox 12.3% and TDP1 cell CPT -24.3%.
For Cc1ccc(-c2noc(CCC(=O)NC3CCCC3)n2)cc1 the results were HT1080 IDH1KD tx -5.0%, uPA generation -0.8%, TDP1 cell noCPT inconclusive, IL1B secr inh 16.4, HT1080-NT tox -12.1% and TDP1 cell CPT inconclusive.
Screening O=C(Cn1nc(Cc2ccncc2)c2ccccc2c1=O)Nc1cccc(C(F)(F)F)c1 returned TDP1 cell noCPT 23.1µM* and TDP1 cell CPT inconclusive.
CC(Nc1cccc2ccccc12)C(=O)N/N=C/c1ccccn1 (stereo not drawn) was read as HT1080 IDH1KD tx 7.08µM*, uPA generation -7.4%, TDP1 cell noCPT 20.6µM*, IL1B secr inh 49.0, HT1080-NT tox 14.1µM* and TDP1 cell CPT 25.9µM*.
For Nc1ncnc(Oc2ccccc2F)c1[N+](=O)[O-] the results were HT1080 IDH1KD tx -12.2%, uPA generation -11.8%, TDP1 cell noCPT 7.2%, IL1B secr inh -89.0*, HT1080-NT tox -3.4% and TDP1 cell CPT -8.2%.
For CCOC(=O)c1c(N=CN(C)C)c2cc([N+](=O)[O-])cnc2n1C the results were HT1080 IDH1KD tx 0.5%, uPA generation -6.0%, TDP1 cell noCPT -28.6%, IL1B secr inh 18.0, HT1080-NT tox -4.7% and TDP1 cell CPT inconclusive.
Screening CN(C(=O)CN1CCN(c2cc(-c3cccc4oc5ccccc5c34)ncn2)CC1)c1ccccc1 returned HT1080 IDH1KD tx 0.3%, TDP1 cell noCPT inconclusive, IL1B secr inh -23.8, HT1080-NT tox 0.0% and TDP1 cell CPT inconclusive.
O=C(NCc1nnc(SCC(=O)N2CCCCCC2)o1)c1ccco1 was read as HT1080 IDH1KD tx 1.8%, uPA generation 0.9%, TDP1 cell noCPT 0.6%, IL1B secr inh 13.1, HT1080-NT tox -5.1% and TDP1 cell CPT -5.5%.
Screening O=S(=O)(O)c1cc(Cl)cc(N=Nc2ccc(O)cc2O)c1O returned HT1080 IDH1KD tx -12.9%, uPA generation -7.7%, TDP1 cell noCPT inconclusive, IL1B secr inh 0.0, HT1080-NT tox -0.9% and TDP1 cell CPT -11.3%.
`Oc1ccc(C[C@@H]2CNCCN2CC2CCCCC2)cc1` gave HT1080 IDH1KD tx -4.4%, uPA generation -3.9%, TDP1 cell noCPT 23.1µM*, IL1B secr inh -20.6, HT1080-NT tox -25.5% and TDP1 cell CPT 16.4µM*.
Screening COc1ccc(C(CNC(=O)C(C)Oc2ccc(Br)cc2)N2CCCCC2)cc1 (stereo not drawn) returned HT1080 IDH1KD tx -8.3%, uPA generation -9.7%, TDP1 cell noCPT 20.6µM*, IL1B secr inh -6.3, HT1080-NT tox 4.3%[9.24 µM] and TDP1 cell CPT 18.4µM*.
`O=C(c1cccn1-c1nnc(N2CCCC2)s1)N1CCN(c2ccccc2)CC1` gave TDP1 cell noCPT -19.3% and TDP1 cell CPT inconclusive.
O=C(CSc1ccc2c(c1)OCCO2)NC(=O)Cc1ccccc1 was read as HT1080 IDH1KD tx 26.9%, uPA generation 3.8%, TDP1 cell noCPT -23.9%, IL1B secr inh 12.2, HT1080-NT tox 25.0% and TDP1 cell CPT -4.5%.
CCn1c(CN2CCC(C)CC2)nc2cc(NC(=O)c3cccc([N+](=O)[O-])c3)ccc21 was read as TDP1 cell noCPT 23.1µM* and TDP1 cell CPT 14.6µM*.
For COc1cc(C)c(CN2CCC3(CCC(CNC(=O)c4ccnn4C)O3)CC2)cc1C (stereo not drawn) the results were TDP1 cell noCPT -28.0% and TDP1 cell CPT 16.4µM*.
`Cc1ccc(Cc2c(-c3ccc(F)cc3)nc3ccc(Br)cn23)cc1` gave HT1080 IDH1KD tx -1.9%, TDP1 cell noCPT inconclusive, IL1B secr inh 4.0, HT1080-NT tox -3.5% and TDP1 cell CPT inconclusive.
COc1cc2nc(N3CCOCC3)nc(NC3CCN(Cc4ccccc4)CC3)c2cc1OC was read as HT1080 IDH1KD tx inconclusive, TDP1 cell noCPT 11.2µM*, HT1080-NT tox inconclusive and TDP1 cell CPT 15.8µM*.
